Drawing on PubChem BioAssay (NCI), this text covers growth for 8 compounds.

Some test systems named below: NCI-H23 lung; NCI-H226 lung; NCI-H322M lung; HOP-62 NSCLC; NCI-H460 lung; HOP-92 NSCLC; NCI-H522 lung; A549/ATCC NSCLC; 786-0 renal; COLO 205 colon; DU-145 prostate; K-562 leukemia; MALME-3M melanoma; MDA-MB-231 breast; SF-268 CNS; SF-295 CNS; SF-539 CNS; UACC-257 melanoma; M14 melanoma.
Assay in all cases: NCI-60 one-dose screen, 48 h (100 = growth as untreated, 0 = no growth, -100 = all killed)
Holding throughout (details): 10 µM unless noted

The panel holds about 83,000 compounds, 20% with a hit somewhere; the sample as a whole holds those more often.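 Negative percent growth values reflect cell death: -40 means 40% of the cells present at the start died, and -100 means all died.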 Unmarked numbers belong to inactive results. Active and inactive are the calls of the source. The calls were made as follows: active = growth percent below 10; inactive = the rest.

Regarding `Cc1c([N+](=O)[O-])cc(C(C)(C)C)cc1[N+](=O)[O-]`, the growth is 97.4% in the test on NCI-H23 lung; 91.3% in the test with NCI-H226 lung; 117% in the test on NCI-H322M lung; 76.2% in the test on HOP-62 NSCLC; 102% with NCI-H460 lung; 96.4% in the test with HOP-92 NSCLC. The growth with NCI-H522 lung is 60.2%; in the test with A549/ATCC NSCLC it was 81.8%; in the test with 786-0 renal, 104%; in the test on COLO 205 colon, 114%; in the test with DU-145 prostate, 107%; in the test on K-562 leukemia, 112%. Also, the growth was 118% in the test with MALME-3M melanoma; 107% in the test with MDA-MB-231 breast; 93.3% in the test on SF-268 CNS; 97.6% in the test with SF-295 CNS; 104% in the test with SF-539 CNS; 85.4% with UACC-257 melanoma. Besides, the growth in the test on M14 melanoma is 107%.
As to `CC(=O)O[C@H]1CC[C@@]2(C)[C@@H](CC[C@@H]3[C@@H]2CC[C@@]2(C)[C@H]3CC[C@]2(O)C(C)=O)C1`, the growth in the test on NCI-H23 lung is 101%; in the test with NCI-H226 lung, 89.8%; in the test on NCI-H322M lung, 91.9%; in the test on HOP-62 NSCLC it was 95.3%; in the test on NCI-H460 lung, 105%; with HOP-92 NSCLC, 101%. Further, the growth in the test with NCI-H522 lung is 96.8%; with A549/ATCC NSCLC it was 92.1%; with 786-0 renal it was 98.1%; in the test with COLO 205 colon, 107%; in the test on DU-145 prostate, 115%; in the test with K-562 leukemia, 100%. For the same compound, the growth in the test with MALME-3M melanoma was 99.5%; with MDA-MB-231 breast, 100%; in the test with SF-268 CNS it was 106%; in the test with SF-295 CNS it was 94.4%; in the test with SF-539 CNS, 100%; in the test on UACC-257 melanoma it was 109%. In the test with M14 melanoma, the growth was 99.3%.
For `O=C(OCc1nc2nc(Cl)nc(N3CCOCC3)c2[nH]1)n1ccnc1`, the growth in the test on NCI-H23 lung was 40.7%; in the test on NCI-H226 lung it was -67.6% (active); in the test with NCI-H322M lung it was 65.4%; with HOP-62 NSCLC, 30.4%; with NCI-H460 lung, 3.6% (active); in the test with HOP-92 NSCLC, -66.7% (active). Also, the growth in the test on NCI-H522 lung was -66% (active); with A549/ATCC NSCLC, 48.4%; with 786-0 renal it was -81.4% (active); with COLO 205 colon, -65.3% (active); in the test with DU-145 prostate it was 9.47% (active); in the test with K-562 leukemia it was -7.19% (active). The growth is 11% with MALME-3M melanoma; -6.91% (active) in the test on MDA-MB-231 breast; 5.74% (active) in the test on SF-268 CNS; 95.2% with SF-295 CNS; -19.7% (active) in the test on SF-539 CNS; -71% (active) in the test with UACC-257 melanoma. Further, in the test on M14 melanoma, the growth was -37.6% (active).
With `CC(=O)c1c[nH]c2ccc(-c3ccnc(Nc4ccc(NC(=O)c5cccc(F)c5)c(CN5CCOCC5)c4)n3)cc12`, the growth was -13.2% (active) in the test on NCI-H23 lung; -0.697% (active) with NCI-H226 lung; -1.47% (active) with NCI-H322M lung; 1.97% (active) in the test on HOP-62 NSCLC; -6.06% (active) with NCI-H460 lung; -22.8% (active) in the test on HOP-92 NSCLC. Moreover, the growth with NCI-H522 lung is 0.424% (active); with A549/ATCC NSCLC it was 8.56% (active); in the test on 786-0 renal, 5.7% (active); in the test with COLO 205 colon, -17.8% (active); with DU-145 prostate it was 2.59% (active); in the test with K-562 leukemia, 4.68% (active). In addition, the growth is -21.7% (active) with MALME-3M melanoma; -37.5% (active) in the test with MDA-MB-231 breast; -16.8% (active) in the test on SF-268 CNS; -17.2% (active) in the test on SF-295 CNS; -56% (active) in the test on SF-539 CNS; 4.48% (active) in the test on UACC-257 melanoma. Besides, in the test with M14 melanoma, the growth was -19.4% (active).
For the compound `COc1ccc(/C=C2\COc3ccc(-c4ccccc4)cc3C2=O)cc1O`, the growth in the test with NCI-H23 lung was 50.5%; in the test on NCI-H226 lung, 96.2%; in the test with NCI-H322M lung, 66.7%; in the test on HOP-62 NSCLC it was -41.9% (active); in the test with NCI-H460 lung, 16.7%; with HOP-92 NSCLC it was -1.71% (active). Moreover, the growth was 17.8% in the test on NCI-H522 lung; 62% with A549/ATCC NSCLC; -21.8% (active) with 786-0 renal; 63.9% in the test with COLO 205 colon; -2.34% (active) with DU-145 prostate; 2.96% (active) in the test with K-562 leukemia. Besides, the growth in the test on MALME-3M melanoma is 74.7%; with MDA-MB-231 breast it was 41.6%; in the test with SF-268 CNS, 13.3%; in the test with SF-295 CNS, 24.2%; with SF-539 CNS, -0.576% (active); in the test with UACC-257 melanoma, 48.3%. Also, in the test on M14 melanoma, the growth was 22.9%.
Take `CCC(C)C(N)C(=O)NNc1n[nH]c(=S)n1N` (configuration not stated): the growth is 102% with NCI-H23 lung; 101% with NCI-H226 lung; 105% with NCI-H322M lung; 105% with HOP-62 NSCLC; 103% with NCI-H460 lung; 97.6% in the test on HOP-92 NSCLC. The growth with NCI-H522 lung was 89%; in the test with A549/ATCC NSCLC, 102%; in the test with 786-0 renal, 102%; in the test with COLO 205 colon it was 116%; in the test on DU-145 prostate, 109%; in the test with K-562 leukemia, 102%. Besides, the growth in the test on MALME-3M melanoma was 101%; with MDA-MB-231 breast, 101%; with SF-268 CNS it was 98.2%; with SF-295 CNS it was 103%; in the test with SF-539 CNS it was 94.7%; in the test with UACC-257 melanoma it was 99.4%. For the same compound, in the test on M14 melanoma, the growth was 100%.
Turning to `O=C(O)CCCCCCCCCCCCCCC(=O)O`, the growth in the test with NCI-H23 lung was 103%; in the test on NCI-H226 lung, 85.3%; with NCI-H322M lung, 100%; in the test with HOP-62 NSCLC, 99.1%; with NCI-H460 lung it was 110%; in the test on HOP-92 NSCLC it was 85.1%. In addition, the growth with NCI-H522 lung is 89.6%; in the test on A549/ATCC NSCLC it was 90.5%; in the test with 786-0 renal, 102%; in the test on COLO 205 colon, 108%; with DU-145 prostate, 106%; in the test on K-562 leukemia, 109%. Moreover, the growth in the test with MALME-3M melanoma is 101%; in the test with MDA-MB-231 breast it was 98.2%; in the test on SF-268 CNS it was 98.9%; with SF-295 CNS it was 101%; in the test with SF-539 CNS, 105%; with UACC-257 melanoma it was 95.6%. Further, the growth with M14 melanoma was 107%.
Consider `COc1ccc(C2CC(c3cccc(Nc4ccncc4)c3)=NN2c2cc(Cl)cc(Cl)c2)cc1` (configuration not stated), for which the growth was 80.2% with NCI-H23 lung; 87.6% with NCI-H226 lung; 75.9% in the test on NCI-H322M lung; 25.1% in the test with HOP-62 NSCLC; -77.6% (active) with NCI-H460 lung; 54.9% with HOP-92 NSCLC. For the same compound, the growth was 4.77% (active) with NCI-H522 lung; 26.5% with A549/ATCC NSCLC; 99.2% with 786-0 renal; -55.1% (active) in the test with COLO 205 colon; 13.3% with DU-145 prostate; 0.631% (active) with K-562 leukemia. Besides, the growth in the test with MALME-3M melanoma was -40.6% (active); in the test on MDA-MB-231 breast, 44.7%; in the test on SF-268 CNS, 66.3%; in the test on SF-295 CNS it was 72.4%; with SF-539 CNS, 78%; with UACC-257 melanoma, 62%. Besides, the growth with M14 melanoma is 97%.
